# From PubChem BioAssay
# Where “and” joins values, the source holds several entries; their conditions need not be identical. Equal entries are not always repeated. Records with an inconclusive call do not appear. More than one record can exist for a structure, and the calls need not agree. Calls of active or inactive are those of the source.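 Rule for the calls, unless noted: active = efflux inhibition above 0.42, the validation set average plus 4 SD; inconclusive = no clear call, values can overlap the other calls; inactive = the rest.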
# Assays:
# [1] = yeast TOR pathway RPL19A-GFP modulators, primary screen, cell-based, S. cerevisiae, multiplex flow cytometry (AID 1862; in the data active = percent of DMSO control GFP below about 86%;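 note: lower values mimic rapamycin by blocking the RPL19A rise seen in DMSO cells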); conditions: S. cerevisiae RPL19A-GFP strain, flow cytometry fluorescence, 3 h; at 10 µM; stronger effect = lower value
# [2] = modulators of MEP2-GFP levels in yeast, primary screen, S. cerevisiae, multiplex flow cytometry (AID 1867;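 active = GFP response, as percent of the DMSO control, above the screen-wide mean plus 3 SD, about 139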;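 note: median GFP channel fluorescence of barcode-gated MEP2-GFP cells measured by flow cytometry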); conditions: S. cerevisiae MEP2-GFP strain, 3 h, at 10 µM, stronger effect = higher value, 100% means same as DMSO wells
# [3] = modulators of CIT2-GFP expression in yeast, primary screen, S. cerevisiae, GFP fusion, multiplex flow cytometry (AID 1870;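 active = percent response above a set limit, the screen-wide mean plus 3 SD, cut at about 130% in these data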;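 note: barcoded CIT2-GFP strain pooled with four other GFP strains with rapamycin as positive control; median GFP fluorescence per well over plate mean of DMSO wells so 100% = DMSO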); conditions: 3 h, at 10 µM, stronger effect = higher value
# [4] = modulators of LAP4-GFP expression in yeast, primary screen, S. cerevisiae, multiplex flow cytometry (AID 1873;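 active = GFP signal, as percent of the solvent control, above the screen mean plus 3 SD, about 149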); conditions: 3 h, at 10 µM, stronger effect = higher value
# [5] = modulators of AGP1-GFP expression in yeast TOR pathway, primary screen, cell-based, multiplex flow cytometry, S. cerevisiae (AID 1887;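 active = GFP signal above the screen-wide mean plus 3 SD, that is over about 124.5% of the solvent control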;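 note: AGP1-GFP fusion strain of S. cerevisiae within a five-strain barcoded multiplex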); conditions: 3 h, at 10 µM, stronger effect = higher value
# [6] = RPL19A-GFP modulators, yeast TOR pathway, confirmation, cell-based, S. cerevisiae, flow cytometry, cherry picks, mother/daughter gates (AID 2270;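 active = GFP response below 50% of the DMSO control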); conditions: S. cerevisiae RPL19A-GFP strain, 3 h, at 10 µM, stronger effect = lower value, 100 = same GFP as DMSO wells
# [7] = LAP4-GFP expression modulators in yeast, confirmation, cell-based, cherry picks, flow cytometry, mother/daughter gates (AID 2271;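 active = GFP response above 150% of the DMSO control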;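 note: ratio of sample to DMSO plate mean so 100% equals DMSO level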); conditions: S. cerevisiae LAP4-GFP strain, 3 h, at 10 µM, stronger effect = higher value, 100 means same as DMSO control
# [8] = modulators of MEP2-GFP levels in yeast, confirmation, S. cerevisiae, flow cytometry GFP, cherry picks (AID 2272;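 active = GFP response above 150% of the DMSO control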;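 note: ratio of well signal to plate DMSO mean so 100% equals DMSO level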); conditions: S. cerevisiae MEP2-GFP strain, 3 h, at 10 µM, stronger effect = higher value
# [9] = modulators of CIT2-GFP expression in yeast, confirmation, S. cerevisiae, GFP fusion, cherry picks, mother/daughter gates (AID 2274;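 active = GFP response above 150% of the DMSO level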); conditions: S. cerevisiae CIT2-GFP strain, flow cytometry, 3 h, at 10 µM, stronger effect = higher value
# [10] = inhibitors of CD8+ T cell-vesicle binding, pilot screen, LFA-1/ICAM-1 modulator project, MLPCN validation set, flow cytometry (AID 2523;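 active = response below a set limit, under 55% cells CD8-positive and vesicle-bound, and CD8 cells' 90th-percentile brightness under 279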;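 for vesicle binding response: mean PE anti-B7-1 fluorescence of CD8+ cells relative to row control; 100% = QL9-loaded vesicles with DMSO vehicle in the same plate row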); conditions: 2C mouse CD8+ T cells, at 7 µM, stronger effect = lower value; double positive events: measured here: CD8+/vesicle+ event percentage
# [11] = target: Integrin beta-1 (Homo sapiens) + Integrin alpha-4 (Homo sapiens) (UniProt P13612+P05556); assay: inhibition of HUTS-21 binding to VLA-4, pilot screen, VLA-4 allosteric modulator project, U937 cells, HUTS-21 mAb, flow cytometry, validation set (AID 2674;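 active = inhibition above 50%, about 3 SD of the validation set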;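 note: antibody binding induced by the VLA-4 ligand LDV present at three times its Kd; 0% = LDV ligand with antibody and no compound and 100% = antibody without LDV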); conditions: HUTS-21 LIBS mAb binding, at 6.7 µM, stronger effect = higher value, binding induced by LDV ligand
# Chain of Integrin beta-1 (Homo sapiens) + Integrin alpha-4 (Homo sapiens) (P05556 whole entry, looked up): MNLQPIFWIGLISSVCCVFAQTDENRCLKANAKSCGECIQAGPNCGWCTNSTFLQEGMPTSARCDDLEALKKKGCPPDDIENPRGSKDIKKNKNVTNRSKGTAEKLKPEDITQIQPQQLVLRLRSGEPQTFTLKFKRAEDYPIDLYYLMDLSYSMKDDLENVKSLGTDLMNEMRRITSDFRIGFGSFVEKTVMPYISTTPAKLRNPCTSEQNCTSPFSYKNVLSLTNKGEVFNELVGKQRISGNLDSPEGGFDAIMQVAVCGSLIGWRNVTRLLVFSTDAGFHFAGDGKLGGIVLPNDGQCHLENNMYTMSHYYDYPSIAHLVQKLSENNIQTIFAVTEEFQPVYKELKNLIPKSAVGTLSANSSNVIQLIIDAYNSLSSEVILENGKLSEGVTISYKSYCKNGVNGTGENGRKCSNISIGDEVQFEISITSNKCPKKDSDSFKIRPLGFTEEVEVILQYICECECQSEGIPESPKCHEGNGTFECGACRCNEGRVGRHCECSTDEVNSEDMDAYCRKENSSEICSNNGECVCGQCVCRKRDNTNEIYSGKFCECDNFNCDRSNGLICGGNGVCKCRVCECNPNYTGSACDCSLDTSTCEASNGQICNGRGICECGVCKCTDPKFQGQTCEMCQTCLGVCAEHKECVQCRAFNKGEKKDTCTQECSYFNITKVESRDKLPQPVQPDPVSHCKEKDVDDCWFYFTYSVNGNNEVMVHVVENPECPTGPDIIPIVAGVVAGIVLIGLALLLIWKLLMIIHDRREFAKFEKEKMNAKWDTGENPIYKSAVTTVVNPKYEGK
# Chain of Integrin beta-1 (Homo sapiens) + Integrin alpha-4 (Homo sapiens) (P13612 whole entry, looked up): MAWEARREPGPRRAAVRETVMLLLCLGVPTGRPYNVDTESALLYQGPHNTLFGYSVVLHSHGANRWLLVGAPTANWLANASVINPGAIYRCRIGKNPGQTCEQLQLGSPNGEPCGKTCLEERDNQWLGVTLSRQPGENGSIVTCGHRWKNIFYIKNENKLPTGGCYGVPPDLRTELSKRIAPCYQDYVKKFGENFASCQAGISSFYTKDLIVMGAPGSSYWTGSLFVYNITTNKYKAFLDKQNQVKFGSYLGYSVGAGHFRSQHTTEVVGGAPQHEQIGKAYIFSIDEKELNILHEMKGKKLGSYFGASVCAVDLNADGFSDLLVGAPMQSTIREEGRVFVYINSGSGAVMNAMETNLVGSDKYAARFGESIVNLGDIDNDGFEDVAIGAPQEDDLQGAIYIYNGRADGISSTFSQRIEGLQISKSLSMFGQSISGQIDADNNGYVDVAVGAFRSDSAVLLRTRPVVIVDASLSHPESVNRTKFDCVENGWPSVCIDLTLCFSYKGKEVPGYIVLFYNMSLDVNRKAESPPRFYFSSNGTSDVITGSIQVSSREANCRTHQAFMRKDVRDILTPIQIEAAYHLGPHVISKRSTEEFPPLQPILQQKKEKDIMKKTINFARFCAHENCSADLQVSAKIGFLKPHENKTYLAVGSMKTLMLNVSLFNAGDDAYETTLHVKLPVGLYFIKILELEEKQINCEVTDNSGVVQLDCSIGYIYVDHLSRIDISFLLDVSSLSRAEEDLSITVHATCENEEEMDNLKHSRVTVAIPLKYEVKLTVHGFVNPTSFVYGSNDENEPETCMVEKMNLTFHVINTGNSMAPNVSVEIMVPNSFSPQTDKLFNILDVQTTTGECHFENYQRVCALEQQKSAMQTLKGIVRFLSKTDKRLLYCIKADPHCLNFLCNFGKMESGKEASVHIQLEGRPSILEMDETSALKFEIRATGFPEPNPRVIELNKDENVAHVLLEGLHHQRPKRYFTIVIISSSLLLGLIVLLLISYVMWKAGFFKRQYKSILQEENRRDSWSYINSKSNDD
# [12] = superoxide lowering in aged yeast cells, pilot screen, validation compound set (AID 2706;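 active = superoxide response below 65% of plate, a cut near 3 SD across the whole screen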;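 note: yeast exposed to compound for one week at 30 degrees C before staining; 100% = mean of all compound wells on the same plate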); conditions: S. cerevisiae aging, superoxide DHE fluorescence; at 10 µM; stronger effect = lower value
# [13] = target: Beta-adrenergic receptor kinase 1 (Homo sapiens) (UniProt P25098); assay: GRK2 binders displacing RNA aptamer, biochemical, validation, human GRK2, bead flow cytometry (AID 488806;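 active = aptamer binding inhibition above 30%, about 3 SD of noise from non-fluorescent compounds; inactive = inhibition at or below 30%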); conditions: bead-bound GRK2, FAM-aptamer displacement, at 10 µM, stronger effect = higher value
# Chain of Beta-adrenergic receptor kinase 1 (Homo sapiens) (P25098 whole entry, looked up): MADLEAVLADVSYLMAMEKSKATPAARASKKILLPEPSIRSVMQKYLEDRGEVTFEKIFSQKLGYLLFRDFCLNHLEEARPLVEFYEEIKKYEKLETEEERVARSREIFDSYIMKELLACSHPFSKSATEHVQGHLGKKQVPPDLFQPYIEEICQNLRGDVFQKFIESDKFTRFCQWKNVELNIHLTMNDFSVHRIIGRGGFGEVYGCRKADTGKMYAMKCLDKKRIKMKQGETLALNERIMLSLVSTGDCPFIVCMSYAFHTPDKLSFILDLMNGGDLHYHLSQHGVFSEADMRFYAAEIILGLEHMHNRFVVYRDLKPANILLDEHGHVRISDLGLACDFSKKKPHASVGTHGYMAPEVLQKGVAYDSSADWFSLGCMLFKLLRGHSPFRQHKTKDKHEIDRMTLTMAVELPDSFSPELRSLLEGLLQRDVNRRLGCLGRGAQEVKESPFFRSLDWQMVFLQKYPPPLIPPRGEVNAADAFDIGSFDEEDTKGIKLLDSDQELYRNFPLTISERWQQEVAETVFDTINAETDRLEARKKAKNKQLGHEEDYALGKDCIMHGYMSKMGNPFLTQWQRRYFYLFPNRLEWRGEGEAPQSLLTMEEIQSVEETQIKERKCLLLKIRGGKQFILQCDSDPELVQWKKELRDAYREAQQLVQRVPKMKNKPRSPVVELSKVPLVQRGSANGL
# [14] = target: Beta-2 adrenergic receptor (Homo sapiens) (UniProt P07550); assay: beta2AR agonists driving receptor internalization, pilot screen, cell-based, FAP fluorogen, flow cytometry, validation set (AID 504459;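 active = percent response above 42, roughly 3 SD of non-fluorescent test compounds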;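 note: agonist-driven loss of surface beta2AR via internalization measured by FAP dye flow cytometry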); conditions: Am2.2-beta2AR cells, FAP surface receptor flow cytometry; at 10 µM; stronger effect = higher value
# Chain of Beta-2 adrenergic receptor (Homo sapiens) (P07550 whole entry, looked up): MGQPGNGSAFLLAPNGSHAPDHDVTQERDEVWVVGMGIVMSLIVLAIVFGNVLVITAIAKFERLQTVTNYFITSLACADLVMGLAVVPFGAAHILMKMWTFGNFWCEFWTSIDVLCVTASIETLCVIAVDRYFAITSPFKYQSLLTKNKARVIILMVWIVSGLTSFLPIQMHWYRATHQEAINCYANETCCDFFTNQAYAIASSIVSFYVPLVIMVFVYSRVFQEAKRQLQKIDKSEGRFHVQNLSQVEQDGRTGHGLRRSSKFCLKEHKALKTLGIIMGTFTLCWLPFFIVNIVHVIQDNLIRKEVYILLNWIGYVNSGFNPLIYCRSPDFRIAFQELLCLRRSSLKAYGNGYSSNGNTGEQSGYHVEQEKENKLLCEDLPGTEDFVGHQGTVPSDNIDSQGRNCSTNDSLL
# [15] = target: AP-2 complex subunit beta (Homo sapiens) (UniProt P63010); assay: inhibitors of arrestin peptide binding to AP2, pilot screen, biochemical, validation set, GST-AP2 beads, flow cytometry (AID 504541;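 active = inhibition above 54%, about 3 SD of non-fluorescent compounds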;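 note: AP2 carries R879A mutation and is captured from E. coli lysate; bead-bound FITC arrestin peptide fluorescence measuring arrestin peptide binding to AP2; 0% = DMSO wells and 100% = excess unlabeled arrestin peptide control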); conditions: FITC arrestin peptide, at 10 µM, stronger effect = higher value, AP2 beta2 appendage fragment, R879A mutant
# Chain of AP-2 complex subunit beta (Homo sapiens) (P63010 whole entry, looked up, the tested form may be a part, one chain of several): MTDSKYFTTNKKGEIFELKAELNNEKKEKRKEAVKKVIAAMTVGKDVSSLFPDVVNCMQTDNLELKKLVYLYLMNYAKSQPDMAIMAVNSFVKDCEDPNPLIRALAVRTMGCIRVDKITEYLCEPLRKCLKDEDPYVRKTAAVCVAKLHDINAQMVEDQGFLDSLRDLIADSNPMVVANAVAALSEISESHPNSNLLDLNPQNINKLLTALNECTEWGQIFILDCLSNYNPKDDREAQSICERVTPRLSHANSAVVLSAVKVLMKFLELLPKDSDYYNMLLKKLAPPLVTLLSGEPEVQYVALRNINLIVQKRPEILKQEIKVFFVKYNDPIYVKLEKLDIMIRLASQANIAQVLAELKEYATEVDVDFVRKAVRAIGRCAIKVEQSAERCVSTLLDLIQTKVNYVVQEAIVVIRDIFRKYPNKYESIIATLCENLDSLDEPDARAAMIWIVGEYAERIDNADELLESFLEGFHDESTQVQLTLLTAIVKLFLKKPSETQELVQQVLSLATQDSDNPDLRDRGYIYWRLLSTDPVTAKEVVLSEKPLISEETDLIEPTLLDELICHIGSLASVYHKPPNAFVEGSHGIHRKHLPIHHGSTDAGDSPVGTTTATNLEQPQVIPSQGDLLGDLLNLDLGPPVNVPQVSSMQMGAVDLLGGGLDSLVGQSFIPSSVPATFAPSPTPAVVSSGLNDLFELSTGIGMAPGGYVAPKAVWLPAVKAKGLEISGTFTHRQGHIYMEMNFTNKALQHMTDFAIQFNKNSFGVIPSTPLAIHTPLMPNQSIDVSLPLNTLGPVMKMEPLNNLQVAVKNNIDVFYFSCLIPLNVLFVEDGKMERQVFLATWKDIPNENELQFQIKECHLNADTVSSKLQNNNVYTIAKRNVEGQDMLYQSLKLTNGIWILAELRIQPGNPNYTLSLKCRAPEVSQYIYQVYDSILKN
# [16] = yeast V-ATPase proton transport modulators, S. cerevisiae, pHLuorin, HTS validation (AID 504600; in the data active = response above about 15%;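 note: plate controls were DMSO for no effect and reference compound for full effect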); conditions: S. cerevisiae pHLuorin cytosolic pH, at 10 µM, stronger effect = higher value
# [17] = system: anti-desmoglein-3 scFv antibody binding to human DSG3; assay: inhibitors of anti-DSG3 scFv binding to DSG3, pilot screen, biochemical, validation compound set, bead-based, flow cytometry (AID 588368;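 active = binding below the plate cutoff, the plate median minus 3 SD, with a reading above zero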;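 note: signal is the median channel fluorescence of bead-bound GFP antibody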); conditions: Protein G beads, DSG3-Fc, scFv-GFP binding, at 10 µM, stronger effect = lower value
# [18] = inhibitors of fungal efflux pumps CDR1, CDR2, MDR1, pilot screen, validation compound set, multiplex, phenotypic (AID 588506);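 note: Nile Red retained in cells so higher fluorescence means more efflux inhibition; 0 = negative control wells and 1 = enniatin B 25 µM full block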; conditions: S. cerevisiae pump-expressing triplex, Nile Red efflux flow cytometry; at 10 µM; stronger effect = higher value; the pumps come from Candida albicans
# [19] = target: ATP-binding cassette sub-family B member 6 (Homo sapiens) (UniProt Q9NP58); assay: ABCB6 transporter inhibitors, pilot screen, K562-ABCB6 cells, flow cytometry, validation set (AID 588550;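 active = inhibition above the screen-wide mean plus 3 SD, about 51%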;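 note: 0% = DMSO wells and 100% = benzethonium chloride 70 µM positive control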); conditions: K562-ABCB6 porphyrin accumulation, 1 h, at 10 µM, stronger effect = higher value
# Chain of ATP-binding cassette sub-family B member 6 (Homo sapiens) (Q9NP58 whole entry, looked up): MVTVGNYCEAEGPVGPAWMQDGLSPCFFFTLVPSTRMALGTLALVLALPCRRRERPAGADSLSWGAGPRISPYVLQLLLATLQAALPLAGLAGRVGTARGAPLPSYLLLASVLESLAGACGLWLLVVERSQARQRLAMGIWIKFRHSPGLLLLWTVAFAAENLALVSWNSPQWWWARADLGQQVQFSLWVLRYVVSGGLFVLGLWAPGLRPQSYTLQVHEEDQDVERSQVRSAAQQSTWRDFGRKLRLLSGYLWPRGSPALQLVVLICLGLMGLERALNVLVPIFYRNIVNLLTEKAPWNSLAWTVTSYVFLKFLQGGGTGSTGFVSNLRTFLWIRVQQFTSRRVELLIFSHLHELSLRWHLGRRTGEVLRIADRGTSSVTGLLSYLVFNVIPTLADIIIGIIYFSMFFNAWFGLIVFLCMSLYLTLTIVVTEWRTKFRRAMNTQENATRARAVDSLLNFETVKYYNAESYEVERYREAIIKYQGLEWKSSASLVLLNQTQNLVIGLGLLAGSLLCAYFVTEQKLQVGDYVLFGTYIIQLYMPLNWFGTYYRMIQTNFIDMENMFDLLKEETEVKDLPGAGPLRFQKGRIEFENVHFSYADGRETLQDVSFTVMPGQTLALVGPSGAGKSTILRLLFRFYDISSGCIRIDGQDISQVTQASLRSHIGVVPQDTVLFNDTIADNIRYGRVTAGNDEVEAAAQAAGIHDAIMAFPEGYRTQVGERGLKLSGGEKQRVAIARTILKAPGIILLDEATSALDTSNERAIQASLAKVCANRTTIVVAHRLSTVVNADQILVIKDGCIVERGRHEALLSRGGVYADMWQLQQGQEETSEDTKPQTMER
# [20] = promoters of myeloid differentiation in arrested cells, primary screen, cell-based, GFP/MAC1 double positive, flow cytometry, validation set (AID 588685;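 active = differentiation response of at least 50%, scaled between solvent and reference control, from cells with both markers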;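 note: compound exposure lasts four days before antibody staining and flow analysis; 0% = DMSO wells and 100% = 5 µM fulvestrant positive control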); conditions: ER-HoxA9 marrow cells, stronger effect = higher value, normalized: vehicle 0, fulvestrant 100
# [21] = measured here: daughter cell gate
# [22] = measured here: mother cell gate
# [23] = measured here: daughter cell gate response
# [24] = measured here: mother cell gate response
structure (smiles),measurement,setting,value
C[n+]1ccccc1/C=N/O,percent of DMSO control GFP,[1],99.2% (inactive) and 98.9% (inactive)
same,GFP response vs DMSO,[2],143% (active) and 101% (inactive)
same,percent response of DMSO control,[3],101% (inactive) and 95.5% (inactive)
same,GFP response vs DMSO,[4],90.2% (inactive) and 97% (inactive)
same,"GFP response, % of DMSO",[5],98.2% (inactive) and 98.3% (inactive)
same,GFP response vs DMSO,[6],99% (inactive)
same,GFP response vs DMSO,[6]; [21],99.5%
same,GFP response vs DMSO,[6]; [22],99.6%
same,GFP response relative to DMSO,[7],98.7% (inactive)
same,GFP response relative to DMSO,[7]; [23],100%
same,GFP response relative to DMSO,[7]; [24],101%
same,GFP response vs DMSO,[8],100% (inactive)
same,"GFP response, % of DMSO",[9],111% (inactive)
same,"GFP response, % of DMSO",[9]; [21],108%
same,"GFP response, % of DMSO",[9]; [22],112%
same,double positive events,[10],60.5% and 64%
same,vesicle binding response,[10],142% (inactive) and 180% (inactive)
same,inhibition,[11],15.2% (inactive) and -21.2% (inactive)
same,superoxide response (% of plate),[12],102% (inactive) and 95% (inactive)
same,aptamer binding inhibition,[13],2% (inactive) and 0% (inactive)
same,response,[14],5.73% (inactive) and -2.86% (inactive)
same,inhibition,[15],-7.09% (inactive) and 7.17% (inactive)
same,response,[16],-0.64% (inactive) and -1.12% (inactive)
same,binding (% of control),[17],104% (inactive) and 95.1% (inactive)
same,efflux inhibition (fraction of control),[18],-0.2 (inactive) and -0.47 (inactive)
same,inhibition,[19],9% (inactive) and 0% (inactive)
same,differentiation response,[20],0.82% (inactive) and 2.74% (inactive)
O=C(/C=C/c1ccccc1)c1ccccc1,percent of DMSO control GFP,[1],92.8% (inactive)
same,GFP response vs DMSO,[2],139% (inactive)
same,percent response of DMSO control,[3],96.6% (inactive)
same,GFP response vs DMSO,[4],79.8% (inactive)
same,"GFP response, % of DMSO",[5],87.5% (inactive)
same,GFP response vs DMSO,[6],98% (inactive)
same,GFP response vs DMSO,[6]; [21],100%
same,GFP response vs DMSO,[6]; [22],97.1%
same,GFP response relative to DMSO,[7],97.7% (inactive)
same,GFP response relative to DMSO,[7]; [23],96.5%
same,GFP response relative to DMSO,[7]; [24],94.6%
same,GFP response vs DMSO,[8],104% (inactive)
same,"GFP response, % of DMSO",[9],102% (inactive)
same,"GFP response, % of DMSO",[9]; [21],106%
same,"GFP response, % of DMSO",[9]; [22],99.1%
same,double positive events,[10],68%
same,vesicle binding response,[10],126% (inactive)
same,inhibition,[11],2.58% (inactive)
same,superoxide response (% of plate),[12],92.2% (inactive)
same,aptamer binding inhibition,[13],4% (inactive)
same,response,[14],5.66% (inactive)
same,inhibition,[15],-4.66% (inactive)
same,response,[16],-0.45% (inactive)
same,binding (% of control),[17],107% (inactive)
same,efflux inhibition (fraction of control),[18],-0.31 (inactive)
same,inhibition,[19],14% (inactive)
same,differentiation response,[20],9.83% (inactive)
O=[N+]([O-])c1cccc2cn[nH]c12,percent of DMSO control GFP,[1],94.4% (inactive)
same,GFP response vs DMSO,[2],155% (active)
same,percent response of DMSO control,[3],114% (inactive)
same,GFP response vs DMSO,[4],91.3% (inactive)
same,"GFP response, % of DMSO",[5],94.2% (inactive)
same,GFP response vs DMSO,[6],97.3% (inactive)
same,GFP response vs DMSO,[6]; [21],96.4%
same,GFP response vs DMSO,[6]; [22],95.2%
same,GFP response relative to DMSO,[7],98.9% (inactive)
same,GFP response relative to DMSO,[7]; [23],97.5%
same,GFP response relative to DMSO,[7]; [24],99.5%
same,GFP response vs DMSO,[8],106% (inactive)
same,"GFP response, % of DMSO",[9],103% (inactive)
same,"GFP response, % of DMSO",[9]; [21],101%
same,"GFP response, % of DMSO",[9]; [22],103%
same,double positive events,[10],51.9%
same,vesicle binding response,[10],56% (active)
same,inhibition,[11],-13.9% (inactive)
same,superoxide response (% of plate),[12],117% (inactive)
same,aptamer binding inhibition,[13],0% (inactive)
same,response,[14],-10.1% (inactive)
same,inhibition,[15],49.7% (inactive)
same,response,[16],-6.22% (inactive)
same,binding (% of control),[17],93.6% (inactive)
same,efflux inhibition (fraction of control),[18],0.3 (inactive)
same,inhibition,[19],0% (inactive)
same,differentiation response,[20],3.28% (inactive)
